The results in this text go back to PubChem BioAssay (Tox21).

Each structure is given as a SMILES string. Unmarked numbers belong to inactive results. Results filed as inconclusive are left out. Active and inactive are the calls of the source. Unless noted, the call rests on the fitted dose curve; in most records, active means well fitted curve in the direction sought with a large enough effect in the repeat runs; inconclusive means weak or mixed curves; inactive means no such curve, though single readings can be large; an effect the other way counts as inactive or inconclusive.

The nature of assay [1]: qHTS RealTime-Glo MT Cell Viability Assay in HEK293 cells - 0 hour (AID 1224880). Further: top concentration of the series differs between compounds; nearly all actives have a fitted effect of over 45% in size. Summed up: (§1)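 Viable HEK293 cells reduce a cell-permeant prosubstrate; the product diffuses out and is consumed by NanoLuc in the medium to give light. Compounds went in after a 5 h incubation and plates were read over the treatment course.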
The nature of assay [2]: A CellTox Green Cytotoxicity Assay to monitor cytotoxicity in HEK293 cells - 32 hour (AID 1224881). Further: nearly all actives have a fitted effect of over 40% in size. Summed up: (§2)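 Fluorescence intensity, read at 0, 8, 16, 24, 32 and 40 h of compound treatment, reflected dye binding to DNA of dead HEK293 cells; compounds (23 nL, DMSO) were added 5 h after plating cells with reagent.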
Assay [3] in a line: A CellTox Green Cytotoxicity Assay to monitor cytotoxicity in HepG2 cells - 0 hour (AID 1224882). Further: nearly all actives have a fitted effect of over 35% in size. Summed up: (§3)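 Using 1536-well format, dye-containing HepG2 suspension was seeded, allowed 5 h at 37 C/5% CO2, dosed by pintool with compounds, positive and negative controls, and imaged for fluorescence across 40 h.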
The nature of assay [4]: A CellTox Green Cytotoxicity Assay to monitor cytotoxicity in HepG2 cells - 32 hour (AID 1224883). Further: nearly all actives have a fitted effect of over 50% in size. Summed up: as §3
Assay [5] in a line: A CellTox Green Cytotoxicity Assay to monitor cytotoxicity in HEK293 cells - 8 hour (AID 1224884). Further: nearly all actives have a fitted effect of over 35% in size. Summed up: as §2
Assay [6] is described as follows: qHTS RealTime-Glo MT Cell Viability Assay in HEK293 cells - 24 hour (AID 1224886). Further: top concentration of the series differs between compounds; nearly all actives have a fitted effect of over 50% in size. Summed up: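 Viability tracked continuously by luminescence as live cells reduce a prosubstrate for NanoLuc; HEK293 cells preincubated 5 h, compound-treated at 37 C, and read at 0, 8, 16, 24, 32 and 40 h.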
Assay [7] is described as follows: qHTS RealTime-Glo MT Cell Viability Assay in HEK293 cells - 8 hour (AID 1224887). Further: top concentration of the series differs between compounds; nearly all actives have a fitted effect of over 50% in size. Summed up:
as §1
(In general: In qHTS, concentration-response curves come from the screen itself.)

The nature of assay [8]: A CellTox Green Cytotoxicity Assay to monitor cytotoxicity in HEK293 cells - 16 hour (AID 1224888). Further: nearly all actives have a fitted effect of over 35% in size. Summed up:
as §2

A short description of assay [9]: qHTS RealTime-Glo MT Cell Viability Assay in HepG2 cells - 0 hour (AID 1224889). Further: nearly all actives have a fitted effect of over 50% in size. Summed up: (§4)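 Viability was tracked continuously by NanoLuc luminescence from prosubstrate reduced by living HepG2 cells, at successive time points over 40 h of compound exposure. Cells with reagent were preincubated 5 h at 37 °C before compound addition.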
Assay [10] is described as follows: A CellTox Green Cytotoxicity Assay to monitor cytotoxicity in HepG2 cells - 8 hour (AID 1224890). Further: nearly all actives have a fitted effect of over 45% in size. Summed up: as §3
A short description of assay [11]: qHTS assay to identify small molecule antagonists of the estrogen receptor alpha (ER-alpha) signaling pathway using the BG1 cell line in the presence of 0.1 nM 17-beta-estradiol - cell viability counter screen (AID 1259241). Further: nearly all actives have a fitted effect of over 40% in size. Summed up: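 Viability in VM7Luc4E2 cells after 22 hr compound exposure under 0.1 nM 17beta-estradiol stimulation, by CellTiter-Fluor.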
A short description of assay [12]: qHTS assay to identify small molecule antagonists of the androgen receptor (AR) signaling pathway using the MDA cell line in the presence of 0.5 nM R1881 - cell viability counter screen (AID 1259242). Further: nearly all actives have a fitted effect of over 45% in size. Summed up:
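Viability of MDA-kb2 cells was multiplexed with the luciferase AR readout; after 16 hr with compounds and R1881 at 0.5 nM final, CellTiter-Fluor fluorescence was recorded.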

Assay [13] addresses Androgen receptor (Homo sapiens) (UniProt P10275). The assay is described as follows: qHTS assay to identify small molecule antagonists of the androgen receptor (AR) signaling pathway using the MDA cell line in the presence of 0.5 nM R1881 (AID 1259243). Further: nearly all actives have a fitted effect of over 50% in size. Summed up: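 Reporter cells cultured without CO2 receive test chemicals, then 0.5 nM R1881 final; after 16 hr at 37C, ONE-Glo is added and light output recorded.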

The nature of assay [14]: qHTS assay to identify small molecule HDAC inhibitors (AID 1259364).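 Further: wild-type HCT-116 cells with endogenous class I/II HDAC activity; top concentration of the series differs between compounds; nearly all actives have a fitted effect of over 45% in size.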 Summed up:
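Read-out: luminescence of HDAC-Glo I/II reagent, 30 min RT, reflecting class I/II deacetylase activity in whole HCT-116 cells pre-exposed 2 h to DMSO-dissolved compounds.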

The nature of assay [15]: qHTS assay to identify small molecule HDAC inhibitors - cell viability counter screen (AID 1259365). Summed up:
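Cytotoxicity was gauged in wild-type HCT-116 cells after a brief 2hr treatment with DMSO-dissolved compounds at 37C and 5% CO2, using CellTiter-Glo luminescence developed for 30min at room temperature.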

Assay [16] is described as follows: qHTS assay to identify small molecule agonists of the sonic hedgehog signaling (Shh) pathway - cell viability counter screen (AID 1259366). Further: nearly all actives have a fitted effect of over 50% in size. Summed up:
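Stable Gli1-Luc NIH/3T3 clone, 2,000 cells/well. Compound exposure 24hr at 37C. Read-out: CellTiter-Fluor fluorescence.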

Assay [17] is described as follows: qHTS assay to identify small molecule antagonists of the sonic hedgehog signaling (Shh) pathway - cell viability counter screen (AID 1259367). Further: nearly all actives have a fitted effect of over 55% in size. Summed up:
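After a 4 hr settling period, 3T3 Gli1-Luc cells were treated with DMSO-dissolved chemicals and conditioned medium, kept 24 hr at 37C in 5% CO2, and assayed for viability by CellTiter-Fluor fluorescence following 1 hr reagent incubation.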

Assay [18] is described as follows: qHTS RealTime-Glo MT Cell Viability Assay in HepG2 cells - 16 hour (AID 1224885). Further: nearly all actives have a fitted effect of over 50% in size. Summed up:
as §4

The target in assay [19] is Estrogen receptor (Homo sapiens) (UniProt P03372). Kind of assay: qHTS assay to identify small molecule antagonists of the estrogen receptor alpha (ER-alpha) signaling pathway using the BG1 cell line in the presence of 0.1 nM 17-beta-estradiol (AID 1259244). Further: nearly all actives have a fitted effect of over 50% in size. Summed up:
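Estradiol at 0.1 nM (final) stimulates the endogenous ER-alpha of VM7Luc4E2 cells carrying an ERE-driven luciferase; compounds are co-incubated 22 h at 37C and luciferase output quantified by luminescence.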

Assay [20] can be described thus: qHTS assay to identify small molecule phospholipidosis (PLD) inducers (AID 1259344; active means well fitted curve in the direction sought with a large enough effect; an effect the other way counts as inactive or inconclusive; further: potency means the concentration at half of the fitted maximal effect). Summed up:
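HepG2 cells grown on collagen I take up LipidTOX Red while exposed to compound for 24 h; after fixation they are imaged at 20x and pit metrics are extracted.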

Sequence of Estrogen receptor (Homo sapiens) (P03372 whole entry, looked up): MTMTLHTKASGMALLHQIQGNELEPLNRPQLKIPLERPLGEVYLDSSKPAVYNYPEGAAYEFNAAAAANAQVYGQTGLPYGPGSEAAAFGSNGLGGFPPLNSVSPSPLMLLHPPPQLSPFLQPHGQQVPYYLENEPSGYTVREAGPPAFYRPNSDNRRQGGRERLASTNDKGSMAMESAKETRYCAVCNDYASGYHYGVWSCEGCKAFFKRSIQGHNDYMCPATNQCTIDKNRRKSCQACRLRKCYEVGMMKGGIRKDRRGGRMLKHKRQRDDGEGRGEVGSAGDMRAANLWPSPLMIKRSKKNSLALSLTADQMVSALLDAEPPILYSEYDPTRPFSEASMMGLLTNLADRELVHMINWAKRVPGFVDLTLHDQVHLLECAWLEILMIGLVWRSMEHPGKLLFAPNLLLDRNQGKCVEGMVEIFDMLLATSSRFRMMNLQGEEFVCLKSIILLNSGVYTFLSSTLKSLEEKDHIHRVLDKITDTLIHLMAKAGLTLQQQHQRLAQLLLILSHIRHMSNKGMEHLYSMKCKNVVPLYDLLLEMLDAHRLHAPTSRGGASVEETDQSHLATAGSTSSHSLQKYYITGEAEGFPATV
Sequence of Androgen receptor (Homo sapiens) (P10275 whole entry, looked up): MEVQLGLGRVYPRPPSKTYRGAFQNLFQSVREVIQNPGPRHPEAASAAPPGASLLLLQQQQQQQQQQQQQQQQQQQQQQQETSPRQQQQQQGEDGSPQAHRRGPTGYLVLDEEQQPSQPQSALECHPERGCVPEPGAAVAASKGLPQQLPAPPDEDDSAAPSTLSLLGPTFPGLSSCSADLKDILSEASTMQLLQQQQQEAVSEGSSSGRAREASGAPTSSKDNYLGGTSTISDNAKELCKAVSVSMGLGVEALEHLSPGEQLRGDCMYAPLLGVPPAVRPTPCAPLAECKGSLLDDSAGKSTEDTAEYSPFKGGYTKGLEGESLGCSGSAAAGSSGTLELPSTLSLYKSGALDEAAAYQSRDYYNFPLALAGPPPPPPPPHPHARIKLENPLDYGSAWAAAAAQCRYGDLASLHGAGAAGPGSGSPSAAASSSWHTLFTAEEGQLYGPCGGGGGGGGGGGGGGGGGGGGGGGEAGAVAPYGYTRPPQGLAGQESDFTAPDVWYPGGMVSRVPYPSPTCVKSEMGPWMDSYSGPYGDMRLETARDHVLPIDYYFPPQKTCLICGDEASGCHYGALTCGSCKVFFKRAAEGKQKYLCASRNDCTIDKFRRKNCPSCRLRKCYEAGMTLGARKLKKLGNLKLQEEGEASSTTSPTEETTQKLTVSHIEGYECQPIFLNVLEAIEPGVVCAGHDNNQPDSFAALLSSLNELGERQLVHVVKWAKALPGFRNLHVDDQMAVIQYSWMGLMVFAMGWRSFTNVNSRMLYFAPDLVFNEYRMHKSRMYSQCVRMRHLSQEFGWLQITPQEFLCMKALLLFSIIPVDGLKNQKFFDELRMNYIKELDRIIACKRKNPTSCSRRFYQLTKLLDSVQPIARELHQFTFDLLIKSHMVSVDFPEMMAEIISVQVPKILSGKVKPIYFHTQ

On to `O=S(=O)(O)c1cc(Cl)c(Cl)cc1Cl`, for which the Potency result in [1], in [2], in assay [3], in [4], in [5] and in [6] was “inactive” in each case. For the same compound, the Potency entry in assay [7], in assay [8], in assay [9], in assay [10], in [11] and in assay [12] was “inactive” in each case. The Potency result in assay [13], in assay [14], in [16] and in assay [17] was “inactive” in each case. In addition, in assay [15], the result was inactive.

Regarding `Nc1ccc(-c2ccc(F)cc2)cc1`, the Potency entry in assay [1], in assay [2], in [3], in [4], in assay [5] and in assay [6] was “inactive” in each case. Besides, the Potency result in assay [8], in assay [9], in [10], in [11], in assay [19] and in [17] was “inactive” in each case. The compound was called inactive in assay [18] and in assay [15].

For the compound `C/C(=C(\CCO)SS/C(CCO)=C(\C)N(C=O)Cc1cnc(C)nc1N)N(C=O)Cc1cnc(C)nc1N`, the Potency result in assay [1], in [2], in assay [3], in assay [4], in assay [5] and in assay [6] was “inactive” throughout. Besides, the Potency entry in [7], in assay [8], in assay [9], in [10], in [11] and in assay [12] was “inactive” throughout. For the same compound, the Potency result in assay [19], in [20], in assay [14], in [16] and in assay [17] was “inactive” each time. Also, in [15], the call was inactive.

Consider `C[C@]12CCC(=O)C=C1[C@@H]1C[C@@H]1[C@H]1[C@@H]3[C@@H]4C[C@@H]4[C@@]4(CCC(=O)O4)[C@@]3(C)CC[C@@H]12`, for which the Potency result in assay [1], in assay [2], in [3], in assay [4], in [5] and in assay [7] was “inactive” throughout. Further, the Potency result in assay [8], in [9], in assay [10], in assay [11], in assay [12] and in assay [14] was “inactive” in each case. For the same compound, the Potency result in assay [16] and in assay [17] was “inactive” each time. The compound was classed as inactive in assay [18] and in assay [15]. For the same compound, in assay [20], the Potency was 11.2 µM (active).

`CS(C)=O`: the Potency entry in assay [1], in assay [2], in assay [3], in [4], in assay [5] and in assay [7] was “inactive” each time. Moreover, the Potency result in [9], in assay [10], in assay [11], in assay [12], in assay [16] and in assay [17] was “inactive” in each case. Further, the call in [18] and in assay [15] was inactive.

In the case of `COc1cccc([C@H](O)C2CCN(CCc3ccc(F)cc3)CC2)c1OC`, the Potency entry in [1], in assay [2], in assay [3], in [4], in assay [5] and in assay [7] was “inactive” each time. Further, the Potency entry in assay [8], in [9], in assay [10], in [11], in [12] and in [19] was “inactive” each time. Moreover, the Potency result in assay [14], in [16] and in assay [17] was “inactive” throughout. In addition, the outcome in assay [18] and in assay [15] was inactive.

For `C[C@@H](O)[C@H]1C(=O)N2C(C(=O)O)=C(S[C@@H]3CN[C@H](CNS(N)(=O)=O)C3)[C@H](C)[C@H]12`, the Potency result in assay [1], in [2], in assay [3], in assay [4], in [5] and in assay [6] was “inactive” each time. Moreover, the Potency result in assay [7], in [9], in assay [10], in [11], in assay [12] and in assay [19] was “inactive” each time. Also, the Potency entry in assay [20], in assay [14], in [16] and in assay [17] was “inactive” throughout. In addition, the compound was called inactive in assay [15].

For the compound `CCOc1ccc(NC(C)=O)cc1N`, the Potency entry in [1], in assay [2], in [3], in assay [4], in [5] and in assay [6] was “inactive” throughout. Further, the Potency result in [7], in [9], in [10], in [11], in assay [13] and in assay [19] was “inactive” each time. Also, the Potency entry in [14] and in [16] was “inactive” throughout. Moreover, in [18], the compound was called inactive.
